Measured values: PubChem BioAssay
Unmarked numbers belong to inactive results. This is one part of the list. Calls of active or inactive are those of the source.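 Rule for the calls, unless noted: active = inhibition above the hit cutoff set in the earlier primary screen (cut at about 27% in these data); inactive = the rest.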

Assays:
[1] = molecular target: Protein phosphatase methylesterase 1 (Homo sapiens) (UniProt Q9Y570); experiment: human PME-1 methylesterase inhibition confirmation – biochemical, fluorescence polarization, FP-Rh probe, triplicate (AID 2171); details: recombinant PME-1, FP-Rh probe fluorescence polarization; at 5.9 µM; stronger effect = higher value;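 note: 0% = enzyme with DMSO and 100% = wells lacking PME-1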
Sequence of Protein phosphatase methylesterase 1 (Homo sapiens) (Q9Y570 whole entry, looked up, the tested form may be a part): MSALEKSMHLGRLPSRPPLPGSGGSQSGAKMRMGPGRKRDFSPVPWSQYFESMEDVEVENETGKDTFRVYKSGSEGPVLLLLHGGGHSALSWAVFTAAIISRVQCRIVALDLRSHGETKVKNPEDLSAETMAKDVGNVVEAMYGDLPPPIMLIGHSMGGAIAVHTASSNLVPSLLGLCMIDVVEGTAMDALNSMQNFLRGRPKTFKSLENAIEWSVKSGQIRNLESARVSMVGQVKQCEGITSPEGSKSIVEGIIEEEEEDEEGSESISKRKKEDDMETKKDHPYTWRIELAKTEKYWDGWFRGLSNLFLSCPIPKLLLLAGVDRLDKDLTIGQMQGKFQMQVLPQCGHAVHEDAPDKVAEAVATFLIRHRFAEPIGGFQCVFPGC

[2] = molecular target: Nuclear receptor coactivator 3 (Homo sapiens) (UniProt Q9Y6Q9); experiment: NCOA3 GAL4-fusion reporter inhibition – cell-based, luminescence, quadruplicate, confirmation (AID 588792;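 active = mean inhibition over 43.08%, the solvent-only control mean plus 3 SD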;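 note: 0% = DMSO treated cells and 100% = gossypol at 36 µM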); details: HEK293 GAL4-SRC3 luciferase reporter, at 3.6 µM, stronger effect = higher value
Sequence of Nuclear receptor coactivator 3 (Homo sapiens) (Q9Y6Q9 whole entry, looked up, the tested form may be a part): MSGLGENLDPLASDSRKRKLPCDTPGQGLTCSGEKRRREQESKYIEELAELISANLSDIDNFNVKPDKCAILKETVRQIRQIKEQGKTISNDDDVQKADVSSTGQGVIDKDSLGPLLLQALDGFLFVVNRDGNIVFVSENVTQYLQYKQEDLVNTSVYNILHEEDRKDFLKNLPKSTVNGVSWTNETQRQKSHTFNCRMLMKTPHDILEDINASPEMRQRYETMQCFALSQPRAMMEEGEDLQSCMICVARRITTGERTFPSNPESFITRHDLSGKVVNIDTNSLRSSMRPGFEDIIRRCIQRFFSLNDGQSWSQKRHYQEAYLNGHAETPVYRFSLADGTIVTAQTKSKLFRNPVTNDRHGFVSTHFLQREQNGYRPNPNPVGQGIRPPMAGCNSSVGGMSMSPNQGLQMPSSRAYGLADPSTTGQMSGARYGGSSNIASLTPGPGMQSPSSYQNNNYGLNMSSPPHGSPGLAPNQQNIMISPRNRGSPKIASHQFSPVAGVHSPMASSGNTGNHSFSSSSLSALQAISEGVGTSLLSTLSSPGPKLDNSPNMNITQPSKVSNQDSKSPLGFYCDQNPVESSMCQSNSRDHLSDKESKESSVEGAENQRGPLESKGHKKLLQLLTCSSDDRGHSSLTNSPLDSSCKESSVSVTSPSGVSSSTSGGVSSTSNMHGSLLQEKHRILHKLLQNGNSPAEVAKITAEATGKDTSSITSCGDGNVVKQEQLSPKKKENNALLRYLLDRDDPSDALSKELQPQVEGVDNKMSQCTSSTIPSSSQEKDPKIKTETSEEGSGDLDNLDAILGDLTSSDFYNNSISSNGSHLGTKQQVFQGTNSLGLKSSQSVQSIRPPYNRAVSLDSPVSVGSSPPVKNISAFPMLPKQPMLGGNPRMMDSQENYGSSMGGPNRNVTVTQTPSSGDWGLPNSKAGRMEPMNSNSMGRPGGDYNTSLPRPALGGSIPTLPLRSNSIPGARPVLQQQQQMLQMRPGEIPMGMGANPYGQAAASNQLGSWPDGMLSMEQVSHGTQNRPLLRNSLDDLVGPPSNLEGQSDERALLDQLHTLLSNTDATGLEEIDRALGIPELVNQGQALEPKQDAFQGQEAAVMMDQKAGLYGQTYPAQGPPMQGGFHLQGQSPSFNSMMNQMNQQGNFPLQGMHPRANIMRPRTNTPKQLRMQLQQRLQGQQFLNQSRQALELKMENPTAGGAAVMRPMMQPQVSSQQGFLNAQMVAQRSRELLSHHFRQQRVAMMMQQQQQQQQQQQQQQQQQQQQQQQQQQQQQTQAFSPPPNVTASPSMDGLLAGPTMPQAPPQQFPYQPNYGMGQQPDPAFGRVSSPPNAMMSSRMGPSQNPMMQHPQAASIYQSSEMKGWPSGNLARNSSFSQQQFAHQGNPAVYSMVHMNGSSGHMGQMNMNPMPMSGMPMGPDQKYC

[3] = tested on: transactivating tegument protein VP16 (Human herpesvirus 1), Gal4-VP16 luciferase reporter; experiment: repression of VP16-driven luciferase reporter – cell-based, luminescence, high throughput, counter-screen for SRC3 inhibitor project (AID 588794; in the data active = inhibition above about 30%); details: mammalian cells, at 3.6 µM, stronger effect = higher value
[4] = StAR promoter reporter inhibitors, counter-screen for LRH-1 inverse agonist project, cell-based, luminescence, high throughput (AID 651611; in the data active = inhibition above about 28%); details: StAR promoter luciferase reporter counterscreen, at 3.6 µM, stronger effect = higher value
[5] = molecular target: Nuclear receptor subfamily 5 group A member 2 (Homo sapiens) (UniProt O00482); experiment: NR5A2 activity suppression in reporter cells – cell-based, luminescence, confirmation (AID 651613; in the data active = inhibition above about 42%;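 note: HEK293T cells co-transfected with LRH-1 and StAR promoter luciferase reporter; 0% = vehicle wells and 100% = parental cells lacking receptor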); details: cell-based LRH-1 luciferase reporter, inverse agonism; at 3.6 µM; stronger effect = higher value
Sequence of Nuclear receptor subfamily 5 group A member 2 (Homo sapiens) (O00482 whole entry, looked up): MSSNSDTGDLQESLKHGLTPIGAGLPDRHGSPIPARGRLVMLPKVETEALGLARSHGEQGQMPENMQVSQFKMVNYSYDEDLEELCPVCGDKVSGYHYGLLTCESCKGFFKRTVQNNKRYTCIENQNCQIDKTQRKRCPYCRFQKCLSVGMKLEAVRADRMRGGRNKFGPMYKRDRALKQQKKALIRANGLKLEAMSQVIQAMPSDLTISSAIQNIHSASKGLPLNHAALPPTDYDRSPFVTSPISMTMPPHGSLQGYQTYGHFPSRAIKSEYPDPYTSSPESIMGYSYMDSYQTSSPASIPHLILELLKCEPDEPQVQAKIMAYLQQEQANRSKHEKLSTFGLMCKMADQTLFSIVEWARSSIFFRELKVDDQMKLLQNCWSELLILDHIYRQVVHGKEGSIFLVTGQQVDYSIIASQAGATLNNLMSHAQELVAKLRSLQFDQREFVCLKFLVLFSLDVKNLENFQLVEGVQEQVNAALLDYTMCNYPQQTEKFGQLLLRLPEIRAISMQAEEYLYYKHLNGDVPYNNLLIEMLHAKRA

[6] = molecular target: Steroidogenic factor 1 (Homo sapiens) (UniProt Q13285); experiment: inverse agonism at SF1 nuclear receptor – cell-based, luminescence, high throughput, counter-screen for LRH-1 inverse agonist project (AID 651614; in the data active = inhibition above about 44%;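 note: cells cotransfected with StAR promoter reporter and SF1 expression vector; 0% = vehicle on cells with receptor and 100% = vehicle on cells lacking receptor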); details: cell-based SF1 luciferase reporter, at 3.6 µM, stronger effect = higher value
Sequence of Steroidogenic factor 1 (Homo sapiens) (Q13285 whole entry, looked up, the tested form may be a part): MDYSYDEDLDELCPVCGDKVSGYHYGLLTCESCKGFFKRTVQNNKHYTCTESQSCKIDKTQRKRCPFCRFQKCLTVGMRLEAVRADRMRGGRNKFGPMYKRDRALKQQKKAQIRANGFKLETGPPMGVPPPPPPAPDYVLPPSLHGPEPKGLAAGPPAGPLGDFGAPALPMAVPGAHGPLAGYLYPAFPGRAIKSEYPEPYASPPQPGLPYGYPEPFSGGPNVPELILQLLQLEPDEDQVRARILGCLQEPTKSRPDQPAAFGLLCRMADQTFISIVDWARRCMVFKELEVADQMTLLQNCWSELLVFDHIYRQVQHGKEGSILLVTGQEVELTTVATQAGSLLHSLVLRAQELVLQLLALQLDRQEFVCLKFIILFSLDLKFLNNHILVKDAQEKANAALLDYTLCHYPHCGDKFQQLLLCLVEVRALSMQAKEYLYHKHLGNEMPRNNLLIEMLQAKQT

[7] = compounds suppressing VP16-driven luciferase signal – cell-based, luminescence, high throughput, counter-screen for LRH-1 inverse agonist project (AID 651615; in the data active = inhibition above about 33%); details: Gal4-VP16 luciferase reporter cells, at 3.6 µM, stronger effect = higher value
[8] = molecular target: Glutathione S-transferase omega-1 (Homo sapiens) (UniProt P78417); experiment: recombinant GSTO1 blockers, retest – biochemical, fluorescence polarization, triplicate, counter-screen for RBBP9 inhibitor project, confirmation (AID 2176;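 active = inhibition above the primary screen's cutoff, its mean inhibition plus 3 SD, cut at about 35% in these data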;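 note: loss of polarization as inhibitors block binding of rhodamine sulfonate ester activity probe; 0% = GSTO1 with DMSO and 100% = wells lacking GSTO1 enzyme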); details: recombinant GSTO1, probe fluorescence polarization; at 5.96 µM; stronger effect = higher value
Sequence of Glutathione S-transferase omega-1 (Homo sapiens) (P78417 whole entry, looked up): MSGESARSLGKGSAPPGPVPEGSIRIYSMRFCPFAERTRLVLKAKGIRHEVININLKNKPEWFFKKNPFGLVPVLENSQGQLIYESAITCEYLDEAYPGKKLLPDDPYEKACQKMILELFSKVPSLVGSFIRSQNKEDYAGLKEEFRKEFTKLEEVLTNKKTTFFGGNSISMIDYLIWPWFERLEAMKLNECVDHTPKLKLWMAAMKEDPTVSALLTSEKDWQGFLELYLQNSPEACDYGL

[9] = molecular target: Platelet-activating factor acetylhydrolase (Homo sapiens) (UniProt Q13093); experiment: inhibition of plasma PAF acetylhydrolase – biochemical, fluorescence polarization, human, confirmation (AID 463230;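 active = mean inhibition of the triplicate above the hit cutoff set for the earlier primary screen, cut at about 25% in these data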;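 note: 0% = enzyme with DMSO and 100% = wells lacking pPAFAH enzyme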); details: recombinant pPAFAH, FP-Rh probe fluorescence polarization; at 3.39 µM; stronger effect = higher value
Sequence of Platelet-activating factor acetylhydrolase (Homo sapiens) (Q13093 whole entry, looked up): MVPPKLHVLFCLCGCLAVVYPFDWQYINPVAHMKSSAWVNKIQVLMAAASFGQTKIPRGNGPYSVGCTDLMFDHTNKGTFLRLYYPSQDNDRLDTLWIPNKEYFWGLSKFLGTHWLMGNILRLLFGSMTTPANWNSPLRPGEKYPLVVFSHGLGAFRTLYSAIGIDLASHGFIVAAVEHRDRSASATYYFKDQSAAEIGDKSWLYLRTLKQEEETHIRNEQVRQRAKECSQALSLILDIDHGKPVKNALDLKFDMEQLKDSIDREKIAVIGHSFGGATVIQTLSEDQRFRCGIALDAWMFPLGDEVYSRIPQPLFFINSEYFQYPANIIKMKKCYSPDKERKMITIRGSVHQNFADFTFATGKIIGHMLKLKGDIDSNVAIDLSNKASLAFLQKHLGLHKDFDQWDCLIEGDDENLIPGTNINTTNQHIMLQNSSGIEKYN

[10] = molecular target: Oxytocin receptor (Homo sapiens) (UniProt P30559); experiment: oxytocin receptor activation, retest of hits – fluorescence, CHO-OTR cells, triplicate, confirmation (AID 434963;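 active = mean activation above about 20% derived from the earlier single-dose screen, limit read from the data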;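 note: peak over minimum fluorescence ratio per well during a 100 second FLIPR read; 0% = DMSO alone and 100% = oxytocin high control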); details: Fluo-8 calcium fluorescence, agonist, at 3 µM, stronger effect = higher value
[11] = molecular target: Vasopressin V1a receptor (Homo sapiens) (UniProt P37288); experiment: activators of vasopressin V1R in CHO cells – cell-based, triplicate, fluorescence, counter-screen for OXTR agonist project (AID 434991;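 active = mean activation over triplicate exceeds the hit threshold set in the earlier primary screen, cut at about 20% in these data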;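 note: peak over basal fluorescence ratio within a 100 second read; 0% = DMSO alone and 100% = 3 nM vasopressin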); details: Fluo-8 calcium fluorescence, at 3 µM, stronger effect = higher value
[12] = tested on: transactivating tegument protein VP16 (Human herpesvirus 1); experiment: compounds suppressing VP16-driven luciferase signal – cell-based, luminescence, single concentration, counter-screen for SRC2 inhibitor project (AID 652007; in the data active = inhibition above about 36%); details: cell-based VP16 transactivation luciferase reporter, at 8.9 µM, stronger effect = higher value
[13] = molecular target: Nuclear receptor coactivator 2 (Homo sapiens) (UniProt Q15596); experiment: inhibition of GAL4-SRC2 driven luciferase expression – cell-based, luminescence, HEK293, triplicate, confirmation (AID 652008;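 active = mean inhibition above 46.5%, the solvent-only control mean plus 3 SD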;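 note: 0% = DMSO-treated cells and 100% = Gossypol at 36 µM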); details: HEK293 GAL4-SRC2 luciferase reporter, at 8.9 µM, stronger effect = higher value
[14] = reduced OD of T4-infected AddAB+ E. coli – absorbance, E. coli V3065, T4 phage, triplicate, AddAB inhibitor project, confirmation (AID 488942;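 active = mean inhibition above a set limit taken from the earlier primary screen, cut at about 13% in these data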;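 note: higher means less bacterial growth since AddAB block lets phage replicate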); details: E. coli V3065 expressing H. pylori AddAB, at 11.9 µM, stronger effect = higher value
[15] = reduced OD of phage-infected RecBCD+ V66 E. coli – absorbance, mutant T4 phage, counter-screen for AddAB inhibitor project (AID 488955;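 active = mean inhibition above the mean of solvent-only control wells plus 3 SD, cut at about 4% in these data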;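 note: optical density read after an 18 h incubation at 37 °C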); details: OD growth, at 11.9 µM, stronger effect = higher value
[16] = bacterial growth inhibitors – absorbance, counter-screen for AddAB inhibitor project, confirmation (AID 488956; in the data active = inhibition above about 25%); details: bacterial viability, absorbance (AddAB counterscreen); at 11.9 µM; stronger effect = higher value
[17] = molecular target: Nuclear receptor coactivator 1 (Homo sapiens) (UniProt Q15788); experiment: NCOA1 GAL4-fusion reporter inhibition – cell-based, luminescence, quadruplicate, confirmation (AID 588820;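 active = mean inhibition above 46.68%, the untreated control wells mean plus 3 SD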;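 note: 0% = DMSO wells and 100% = gossypol 36 µM treated wells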); details: HEK293 GAL4-SRC1 luciferase reporter, at 3.6 µM, stronger effect = higher value
Sequence of Nuclear receptor coactivator 1 (Homo sapiens) (Q15788 whole entry, looked up, the tested form may be a part): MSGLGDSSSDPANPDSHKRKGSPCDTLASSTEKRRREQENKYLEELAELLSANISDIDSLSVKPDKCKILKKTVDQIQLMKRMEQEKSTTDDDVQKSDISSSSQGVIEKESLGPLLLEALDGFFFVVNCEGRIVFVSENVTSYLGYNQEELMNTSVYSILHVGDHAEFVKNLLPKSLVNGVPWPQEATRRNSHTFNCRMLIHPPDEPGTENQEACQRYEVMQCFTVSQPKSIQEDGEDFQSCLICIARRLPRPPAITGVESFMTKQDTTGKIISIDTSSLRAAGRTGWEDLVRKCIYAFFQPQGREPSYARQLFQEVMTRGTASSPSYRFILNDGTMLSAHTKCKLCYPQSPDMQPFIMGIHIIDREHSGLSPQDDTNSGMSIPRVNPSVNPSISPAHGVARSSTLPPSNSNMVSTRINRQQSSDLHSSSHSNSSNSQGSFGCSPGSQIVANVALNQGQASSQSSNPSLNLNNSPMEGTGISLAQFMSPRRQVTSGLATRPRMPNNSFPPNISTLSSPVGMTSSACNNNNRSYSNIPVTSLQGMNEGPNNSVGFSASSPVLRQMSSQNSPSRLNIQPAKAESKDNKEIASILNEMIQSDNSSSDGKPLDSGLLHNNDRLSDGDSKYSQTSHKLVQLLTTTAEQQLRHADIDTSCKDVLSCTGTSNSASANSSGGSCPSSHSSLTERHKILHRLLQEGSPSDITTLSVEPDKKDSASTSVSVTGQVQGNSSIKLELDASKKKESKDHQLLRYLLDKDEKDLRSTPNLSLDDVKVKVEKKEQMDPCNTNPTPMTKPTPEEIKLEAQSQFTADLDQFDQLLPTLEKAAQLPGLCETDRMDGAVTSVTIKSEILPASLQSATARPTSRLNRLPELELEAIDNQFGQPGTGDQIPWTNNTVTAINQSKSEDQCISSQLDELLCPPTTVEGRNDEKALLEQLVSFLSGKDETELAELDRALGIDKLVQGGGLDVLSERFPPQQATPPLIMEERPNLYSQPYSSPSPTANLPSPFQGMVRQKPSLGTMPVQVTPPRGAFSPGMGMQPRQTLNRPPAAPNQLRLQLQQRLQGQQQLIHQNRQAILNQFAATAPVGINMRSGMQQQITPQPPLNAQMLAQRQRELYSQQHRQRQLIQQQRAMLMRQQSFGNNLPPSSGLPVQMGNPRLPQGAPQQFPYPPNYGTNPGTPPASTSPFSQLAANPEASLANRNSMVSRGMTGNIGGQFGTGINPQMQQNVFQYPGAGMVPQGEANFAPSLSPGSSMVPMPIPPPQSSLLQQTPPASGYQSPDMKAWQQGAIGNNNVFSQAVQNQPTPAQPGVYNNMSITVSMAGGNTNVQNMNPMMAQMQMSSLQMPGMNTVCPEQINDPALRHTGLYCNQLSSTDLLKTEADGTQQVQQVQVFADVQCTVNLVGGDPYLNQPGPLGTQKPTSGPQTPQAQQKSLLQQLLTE

[18] = repression of VP16-driven luciferase reporter – cell-based, luminescence, high throughput, counter-screen for SRC1 inhibitor project (AID 588824; in the data active = inhibition above about 25%); details: cell-based VP16 transactivation luciferase luminescence; at 3.6 µM; stronger effect = higher value

Nc1c(C(=O)NCc2ccco2)c2nc3ccccc3nc2n1CCN1CCOCC1
inhibition [1]: 7.2%

C[C@H]1CCC/C=C/C2C[C@H](O)CC2[C@H](O)/C=C/C(=O)O1 (some centres not stated)
inhibition [2]: 69.2% (active) | inhibition [3]: 80.2% (active)

CC(C)C(=O)c1cn(Cc2ccccc2C#N)c2ccccc12
inhibition [1]: 62.8% (active)

Cn1ncnc2c(=O)n(C)c(=O)nc1-2
inhibition [1]: 43.2% (active) | inhibition [4]: 76.9% (active) | inhibition [5]: 92.6% (active) | inhibition [6]: 84.3% (active) | inhibition [7]: 87.6% (active)

Cc1c(C(=O)N2CCC3(CC2)OCCO3)sc2ncnc(N3CCN(c4ccccn4)CC3)c12
inhibition [2]: -7.87% | inhibition [3]: -13.2%

Cc1cc(Br)c(NC(=O)CN2CC=C(c3ccccc3)CC2)c(Br)c1
inhibition [1]: 44.9% (active)

O=C(O)COc1ccccc1/C=C1\C(=O)NC(=O)N(CCC2=CCCCC2)C1=O
inhibition [8]: 9.09%

COc1ccc(-n2c(/C=C/c3ccc(O)c(O)c3)nc3ccccc3c2=O)cc1
inhibition [1]: -10.6%

O=P(Oc1ccccc1)(Oc1ccccc1)C(O)c1ccccc1 (configuration not stated)
inhibition [1]: 78.1% (active)

COC(=O)c1nc(-c2ccc3c(n2)C(=O)C(N)=C(OC)C3=O)c(N)c(-c2ccc(OC)c(OC)c2O)c1C
inhibition [1]: 67.4% (active)

NP(=O)(OCC(F)(F)F)Oc1ccc(Cl)cc1 (configuration not stated)
inhibition [1]: 30.6% (active)

COc1ccc(OC(=O)N(C)C)c(CN(C)C)c1
inhibition [2]: 5.12% | inhibition [3]: -6.66%

O=c1[nH]c(=S)[nH]c(O)c1N=Nc1ccc(S(=O)(=O)N2CCc3ccccc32)cc1
inhibition [1]: 46% (active) | inhibition [4]: 35% (active) | inhibition [5]: 49.8% (active) | inhibition [6]: 47.9% (active) | inhibition [7]: 7.96%

CC(C)CCOP(N)(=O)Oc1ccccc1Cl (configuration not stated)
inhibition [1]: 42.3% (active)

Cc1nn(-c2ccccc2)c(C)c1NC(=O)COC(=O)Cc1ccccc1
inhibition [9]: 43.1% (active)

CC(=NCc1ccc2c(c1)OCO2)c1c(O)n(-c2ccccc2)c(=O)[nH]c1=O
inhibition [2]: -6% | inhibition [3]: 13.8%

Cc1ccc(N=C(/N=C(\N)N[N+](=O)[O-])Nc2ccc(C)cc2)cc1
inhibition [2]: -0.99% | inhibition [3]: 1.74%

NCCc1ccc(S(=O)(=O)F)cc1
inhibition [9]: 71.9% (active)

CC(Cc1ccccc1)NCCC(c1ccccc1)c1ccccc1 (configuration not stated)
activation [10]: 11.2% | activation [11]: 4.33%

Cc1nc2c(=O)n(C)c(=O)nc-2n(C)n1
inhibition [1]: 33% (active) | inhibition [4]: 78.3% (active) | inhibition [5]: 94.5% (active) | inhibition [6]: 83.4% (active) | inhibition [7]: 90.8% (active) | inhibition [12]: 62.6% (active) | inhibition [13]: 77.8% (active)

CCNc1nc2[nH]c(=O)c3c(c2s1)OC(N)=C(C#N)C3c1cccs1 (configuration not stated)
inhibition [8]: 7.87%

CN(C)S(=O)(=O)c1cc(C(=O)N2CCC(C(=O)O)(c3ccccc3)CC2)ccc1Cl
inhibition [14]: 85.5% (active) | inhibition [15]: 1.24% | inhibition [16]: 26.1% (active)

COc1cccc(OC)c1C1=NCC(=O)Nc2c1oc1ccc(Br)cc21
inhibition [1]: 52.8% (active)

CNc1ccc2nc3ccccc3[n+](C)c2c1
inhibition [1]: 61.7% (active) | inhibition [17]: -4.23% | inhibition [18]: 3.25%

CCCNC(=O)N1[C@H]2CC[C@@H]1C(C(=O)OC)=C(c1ccc(OC(F)(F)F)cc1)C2
inhibition [2]: 14.2% | inhibition [3]: -7.81%

CCN(CC)S(=O)(=O)c1cc(NC(=O)C(C)N2CC=C(c3ccccc3)CC2)ccc1C (configuration not stated)
inhibition [1]: 43.7% (active)

COC1=CC2C3Cc4ccc(OC)c(O)c4C2(CCN3C)CC1=O (configuration not stated)
inhibition [2]: 7% | inhibition [3]: 11.3%

CC(=O)c1ccc2c(c1)C1C(Cl)C(Sc3ccccc3[N+](=O)[O-])CC1C(c1ccccc1[N+](=O)[O-])N2 (configuration not stated)
inhibition [1]: 20.4%

NC(Cc1cc(O)c(O)cc1O)C(=O)O (configuration not stated)
inhibition [1]: 69.4% (active)

CCC(=O)c1cn(Cc2ccccc2C#N)c2ccccc12
inhibition [1]: 19.9%

C[n+]1c(-c2ccccc2)c2cc(N)ccc2c2ccc(N)cc21
inhibition [1]: 83.5% (active)

Cc1ccc(-c2cc(-c3ccc(C)cc3)[n+](-c3ccccc3)c(-c3ccc(C)cc3)c2)cc1
inhibition [2]: 79.8% (active) | inhibition [3]: 82.6% (active) | inhibition [17]: 48.3% (active) | inhibition [18]: 80.6% (active) | inhibition [4]: 84.5% (active) | inhibition [5]: 111% (active) | inhibition [6]: 94.8% (active) | inhibition [7]: 95% (active)

CN(C)c1ccc(C(=O)N/N=C/C23CC[C@@H](O)CC2(O)CC[C@@H]2[C@@H]3CCC3(C)C(C4=CC(=O)OC4)CCC23O)cc1 (some centres not stated)
inhibition [2]: 1.62% | inhibition [3]: 23.4% | inhibition [17]: -57.9% | inhibition [18]: 7.1%

O=[N+]([O-])c1ccc(N2CCOCC2)c2c1no[n+]2[O-]
inhibition [2]: 82.4% (active) | inhibition [3]: 62.9% (active) | inhibition [17]: 23% | inhibition [18]: 62.2% (active) | inhibition [4]: 94.1% (active) | inhibition [5]: 101% (active) | inhibition [6]: 92.6% (active) | inhibition [7]: 70.7% (active)

O=c1[nH]c2ccccc2n1C1CCN(C(c2cccs2)c2nnnn2Cc2ccccc2)CC1 (configuration not stated)
inhibition [2]: 32.3% | inhibition [3]: 36.7% (active) | inhibition [17]: 0.46% | inhibition [18]: 32.5% (active)

O=c1[nH]c2ccccc2n1C1CCN(C(c2ccnc3ccccc23)c2nnnn2-c2ccc3c(c2)OCCO3)CC1 (configuration not stated)
inhibition [2]: 8.29% | inhibition [3]: 6.76% | inhibition [17]: -26.3% | inhibition [18]: 8.7%

C[C@]12CC[C@H](O)C[C@H]1CC[C@@H]1[C@@H]2C[C@@H](O)[C@]2(C)[C@@H](C3=CC(=O)OC3)CC[C@]12O
inhibition [2]: 88.8% (active) | inhibition [3]: 65.8% (active) | inhibition [17]: 13.8% | inhibition [18]: 65.4% (active) | inhibition [4]: 94.8% (active) | inhibition [5]: 107% (active) | inhibition [6]: 96% (active) | inhibition [7]: 77.7% (active)

CC1=C(N2CC2)C(=O)C(CO)=C(N2CC2)C1=O
inhibition [2]: 96.1% (active) | inhibition [3]: 91.2% (active) | inhibition [17]: 86.1% (active) | inhibition [18]: 93% (active)
